From PubChem
HDAC3 inhib = inhibitors of human histone deacetylase 3; AID 2718; O15379; inhibition, % at 8.3 µM; 320,000 tested, 0.15% active; recombinant HDAC3, fluorogenic peptide/trypsin coupled, fluorescence; in the data active = inhibition above about 26%, passing the limit was not always enough; inconclusive = no clear call, values can overlap the other calls
JMJD2C inh = blocks human GASC-1 demethylase activity; Q9H3R0; GST-JMJD2C(1-420) H3K9me3 demethylation, DELFIA europium; inhibition, % at 2.35 µM; 330,000 tested, 0.069% active;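 active = more than half of a compound's replicate wells show inhibition beyond 50%, single wells judged on their own value; inconclusive = some, but no more than half, of replicates pass 50% inhibition; inactive = no replicate passes 50% inhibition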;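 note: signal counts dimethyl H3K9 product captured on neutravidin plate; 0% = median of DMSO wells and 100% = 0.3 times that DMSO median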
PvdQ acylase = P. aeruginosa PvdQ acylase inhibition | inhibition, % at 10 µM | AID 488965 | purified PvdQ acylase, fluorescence plate reader | 340,000 tested, 0.063% active; in the data active = inhibition above about 30%, passing the limit was not always enough; inconclusive = no clear call, values can overlap the other calls;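 note: 0% = vehicle neutral wells and 100% = reference inhibitor wells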
PHOSPHO1 inh = inhibitors of human PHOSPHO1 phosphatase | Q8TCT1 | AID 1565 | inhibition, % at 13.3 µM | recombinant PHOSPHO1, absorbance phosphatase assay | 290,000 tested, 1.1% active; in the data active = inhibition above about 60%
Target sequence (Q8TCT1 whole entry, looked up): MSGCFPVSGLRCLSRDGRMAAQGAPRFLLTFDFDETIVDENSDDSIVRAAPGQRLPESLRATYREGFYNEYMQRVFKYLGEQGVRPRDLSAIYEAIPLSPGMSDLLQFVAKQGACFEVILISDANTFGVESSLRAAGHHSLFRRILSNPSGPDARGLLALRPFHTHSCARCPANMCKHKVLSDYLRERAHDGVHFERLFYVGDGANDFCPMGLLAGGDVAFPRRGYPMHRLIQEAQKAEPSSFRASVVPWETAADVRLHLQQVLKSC
SUMO Mot1 rescue = blocks SUMOylation pathway, rescuing yeast Mot1-301 growth | S. cerevisiae Mot1-301 growth rescue, ATP luminescence, 38.5C; percent above DMSO median, 100 means doubled | growth rescue, % at 18.8 µM | 320,000 tested, 1% active | AID 2716;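 active = every valid replicate shows activation above 250% relative to neutral control wells; inactive = the rest, any valid replicate at or below 250%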;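 note: OY570 slx delta 5 strain wells were the positive control but not used for scaling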
pCIP destab = p/CIP protein destabilization; Q05BA5; 290,000 tested, 0.01% active; F442A p/CIP-EGFP cells, EGFP fluorescence, 16 h; decrease of EGFP signal, % at 10 µM;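 active = EGFP signal decrease of at least 30% at 10 µM or well 3 SD below plate mean, unless failing retest; inactive = the rest, including hits failing retest or dose response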
* = called active by the depositor; u = inconclusive; x = no result shown; + = active, no number. A selection: hits, their analogues and other compounds. The true share with any hit is near 2.2%.

SMILES | HDAC3 inhib | JMJD2C inh | PvdQ acylase | PHOSPHO1 inh | SUMO Mot1 rescue | pCIP destab
CCc1ccc(CNCc2cccs2)cc1 | 6 | 1 | -1 | 19 | 5 | 1
COc1ccc(NC(=S)NNC(=S)Nc2cccc(C(F)(F)F)c2)cc1 | 28* | -7 | -3 | 41 | -51 | -6
CCN(C(=O)c1ccc2c(=O)n3c(nc2c1)CCCCC3)c1ccccc1C | -3 | 8 | 1 | 28 | -24 | 5
Cc1ccc(-c2nnc(-c3cc(C)on3)o2)cc1 | -5 | 18 | 11 | 61* | 21 | -2
COC(=O)c1ccc2[nH]c(C)cc(=O)c2c1 | -19 | -4 | -4 | 7 | -1 | 2
Clc1cccc(Cl)c1CSc1nnc(/C=C/c2ccccc2)o1 | 4 | 2 | -8 | 66* | -1 | 0
COc1cc(C)c(C)cc1S(=O)(=O)NC1CC(C)(C)NC(C)(C)C1 | -4 | 0 | -4 | 14 | 6 | 4
CC(C)[C@H](N)C(=O)NC[C@H]1CC[C@H](C(=O)N[C@@H](Cc2ccccc2)C(=O)O)CC1 | 3 | -11 | -4 | 23 | 256 | -13
Cc1ccc(C)c(-n2c(-c3ccc4c(c3)OCO4)n[nH]c2=S)c1 | -6 | -24 | -2 | 96* | 97 | -12
O=C(Cn1nnc(-c2ccccc2F)n1)NCc1ccco1 | -6 | 6 | -4 | 66* | -2 | -2
COc1ccc2nc(C3CCCCC3)c3c(c2c1)CCC3 | -1 | 3 | -6 | x | 277 | x
CC(C)c1ccc(S(=O)(=O)N2CCN(CCC(=O)Nc3ccc(N(C)C)cc3)CC2)cc1 | x | 20 | -14 | 83* | x | -9
CC1CCCC(C(=O)O)N1C(=O)CCS (centres undefined) | 0 | -19 | -8 | 62* | x | -4
CC(C)n1c(N2CCN(S(=O)(=O)c3cccc([N+](=O)[O-])c3)CC2)nc2ccccc21 | -1 | 2 | 8 | 61* | 11 | -7
Cn1c(=O)c2c(O)c([N+](=O)[O-])c(=O)n(C)c2n(C)c1=O | -12 | -10 | -11 | 27 | -15 | -7
C[C@]12C[C@H](O)[C@@H]3c4ccc(O)cc4CCC3[C@@H]1CCC2=O (some centres undefined) | x | -2 | -11 | 37 | 353 | 4
CC(C)C[C@@H](CO)N1CCN(Cc2ccc(Br)cc2)CCC1=O | 3 | 2 | -20 | 15 | 6 | -1
COc1ccc(CN(C(=O)c2ccco2)c2ccc(C)c(C)c2)cc1 | -5 | -5 | -1 | 2 | 403* | 1
C=CCC[C@H](Cc1ccc(F)cc1)C(=O)OC[C@@H]1CCCN1C(=O)[C@@H](CC=C)CC(=O)NCCO | 0 | 1 | -12 | x | -13 | x
O=C(CSc1nc2ccccc2c(=O)n1Cc1ccc(C(=O)NC2CC2)cc1)NCc1ccco1 | -2 | 61* | -2 | -14 | 133 | -6
CC(C)N1CC(C(=O)Nc2ccccc2)CC1=O (centres undefined) | 8 | 2 | 1 | -2 | 305* | 0
CSc1nc(S(=O)(=O)c2ccccc2)c(Cl)s1 | 1 | 3 | -7 | -17 | 210 | -18
C=CC[C@H](CC(=O)N(CCO)Cc1ccccc1)C(=O)N[C@H](COC(=O)[C@@H](CC=C)Cc1ccc(F)cc1)Cc1c[nH]c2ccccc12 | 41* | -5 | -8 | x | -4 | x
O=C1c2cccc3c([N+](=O)[O-])ccc(c23)C(=O)N1c1ccccn1 | 11 | 23 | 3 | 34 | 75 | -203
CN1CCN(C(=O)c2ccccc2NC(=O)CCN2C(=O)c3ccccc3C2=O)CC1 | 1 | 1 | -2 | 7 | 336* | 0
SMILES | HDAC3 inhib | JMJD2C inh | PvdQ acylase | PHOSPHO1 inh | SUMO Mot1 rescue | pCIP destab
COCCNC(=O)CSc1ccccc1C(=O)NCC1CCCCC1 | -4 | -7 | 9 | 2 | + | 7
CCOC(=O)c1c(N)sc2c1CCS(=O)(=O)C2 | 3 | 3 | 5 | 79* | -3 | -5
c1ccc(-c2nn3c(Cn4nnc5ccccc54)nnc3s2)nc1 | 0 | 13 | -6 | 41 | -11 | -10
O=C(O)c1ccc(N2CC3CC(C2)c2cccc(=O)n2C3)c(NC(=S)Nc2ccc(Br)cc2)c1 (centres undefined) | 6 | 0 | -10 | 51 | -9 | 14
COc1ccc(CNC(=O)Cn2nc(Cc3cccnc3)c3ccccc3c2=O)cc1 | 2 | 5 | -9 | -7 | 439* | -12
COc1cc2c(C(=O)NCc3ccc4c(c3)OCO4)cn(CC(C)C)c(=O)c2cc1OC | -3 | -4 | 16 | -15 | 11 | 2
C=CCc1ccc(OC)c(OC)c1 | -3 | 4 | -1 | 3 | 864* | 4
C=CCn1c(-c2csc3ccccc23)n[nH]c1=S | 6 | -3 | -5 | 102* | 12 | -6
O=C(O)CSc1ccnc2cc(Cl)ccc12 | 1 | -3 | -12 | 22 | -1 | -26
O=C(CSc1nnc(-c2ccccc2)n1Cc1ccco1)NCc1ccc2c(c1)OCO2 | 12 | 3 | -14 | 60* | x | 3
Cc1[nH]c2ccccc2c1/C=C(\C#N)C(=O)NC(C)c1ccccc1 (centres undefined) | 3 | 1 | -5 | 94* | 17 | -5
COc1ccc(-n2cc(-c3ccc(Cl)cc3)[nH]c2=S)cc1 | 5 | 3 | 8 | 60* | -10 | -11
c1ccc(Cc2nn3c(Cn4nnc5ccccc54)nnc3s2)cc1 | 5 | 9 | -8 | 91* | 7 | -14
O=C(COC(=O)C1CC(O)CN1S(=O)(=O)c1ccccc1[N+](=O)[O-])c1ccc[nH]1 (centres undefined) | -3 | -3 | 2 | x | -12 | x
O=C(CSc1n[nH]c(-c2ccco2)n1)Nc1ccccc1 | 2 | -10 | -5 | x | -14 | x
O=C(O)CCC1c2cc3c4cc2OC2Oc5cc6c(cc51)C(CCC(=O)O)c1cc5c7cc1OC(O6)c1cc6cc(c1)Oc1cc(cc(C(=O)O)c1)Oc1cc8cc(c1)C(Oc1cc(c(cc1C5CCC(=O)O)C3CCC(=O)O)OC(O4)c1cc(cc(c1)Oc1cc(cc(C(=O)O)c1)O8)Oc1cc(cc(C(=O)O)c1)Oc1cc(cc2c1)Oc1cc(cc(C(=O)O)c1)O6)O7 (centres undefined) | -17 | 101* | x | x | 108 | x
CCCCC(O)(c1ccc(CC)cc1)C(CN1CCOCC1)c1ccccc1 (centres undefined) | u | 3 | -10 | 48 | 108 | -6
O=C1CC(O)(C(F)F)Oc2ccc3ccccc3c21 (centres undefined) | -30 | 6 | 0 | 67* | -3 | 0
CS(=O)(=O)c1ccc2nc(NC(=O)CN3CCN(Cc4ccccc4)CC3)sc2c1 | 4 | -9 | -9 | 6 | -5 | -5
c1ccc(CC2CCN(Cc3ccccn3)CC2)cc1 | -4 | -4 | -10 | 28 | 343* | -3
CC1CCC/C(=C\Nc2ccc3c(c2)OCO3)C1=O (centres undefined) | -1 | -11 | -12 | 81* | 3 | -4
CCCCn1c(N)c(N(CCC(C)C)C(=O)CSc2nncn2-c2ccccc2)c(=O)[nH]c1=O | x | x | -14 | x | x | x
